# High-throughput results from PubChem.
# Rows were chosen to be rich in hits. Some 18% of all compounds tested hit in one or more screens of this group.
# DT40 TDP1 CPT – DT40-hTDP1 cell growth loss with CPT | chicken DT40 Tdp1-/-;hTDP1 cells + 20 nM CPT, ATP luminescence, 48 h | Potency, µM (top dose mostly 46.2 µM), for inactives: at the highest dose activity change, negative = growth inhibition, most hits filed as inhibitors | 420,000 compounds, 12% hits; note: potency is the fitted concentration of half-maximal effect; nearly all actives have a fitted effect of over 55% in size
#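 Chicken DT40 Tdp1-/- cells stably complemented with human TDP1 were seeded at 400 cells/well in medium containing 20 nM camptothecin, exposed to pin-transferred compounds, and grown at 37 °C for at least 48 hr. Viability was read as ATP luminescence.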
# Gal4-VP16 FLuc – counter-screen for ROR gamma inhibitors: Gal4-VP16 reporter | AID 2546 | Potency, µM (top dose mostly 53.6 µM), inactives show top-dose activity, negative = inhibition, actives largely listed as inhibitors | 310,000 compounds, 3.5% hits | Drosophila S2 Gal4-VP16 UAS-luciferase, luminescence, 20 h;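 note: Gal4-VP16 expression switched on by copper sulfate through the metallothionein promoter; potency is the fitted concentration of half-maximal effect; nearly all actives have a fitted effect of over 50% in size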
# LDHA block – LDHA (human) enzyme inhibition | activity change, % (values are at about 110 or 230 µM) | P00338 | 480,000 compounds, 0.15% hits | purified LDHA, NADH/diaphorase-resazurin fluorescence; hits give low values | AID 1347041; in the data active = activity change below about -30%; inconclusive = mostly about -25% to -30%;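 note: plate controls were DMSO wells for no effect and wells without enzyme for full effect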
#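 Enzyme activity of human lactate dehydrogenase 5 (2 nM; 0.06 mM NADH, 0.2 mM pyruvate, 5 min, RT) is measured via a resazurin/diaphorase fluorescence readout of residual NADH.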
# DT40 TDP1 no CPT – qHTS for Inhibitors of human tyrosyl-DNA phosphodiesterase 1 (TDP1): qHTS in cells in absence of CPT. Potency, µM (doses to about 46.2 µM), for inactives: at the top dose activity change, negative = growth inhibition, actives largely listed as inhibitors. 420,000 compounds, 15% hits. DT40 Tdp1-/- hTDP1 cells, no CPT, ATP luminescence, 48 h; note: potency is the fitted concentration of half-maximal effect; nearly all actives have a fitted effect of over 55% in size
#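 Chicken DT40 Tdp1-/- cells complemented with human TDP1, screened without camptothecin (DMSO vehicle only), 400 cells/well. Compounds pin-transferred, cells incubated at 37 °C for at least 48 hr. Growth read as ATP-dependent luminescence (CellTiter-Glo, 30 min at RT).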
# IL1B secr inh – inhibitors of inflammasome signaling (IL-1 beta secretion); activity change, % at 57.5 µM; THP-1 LPS/ATP IL-1B secretion, AlphaLISA, 16 h; hits give low values; 360,000 compounds, 4.7% hits; AID 743279; in the data active = activity change below about -50%; inconclusive = mostly about -30% to -49%
#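 Secreted IL-1B measured by AlphaLISA bead assay after 16 h compound exposure of THP-1 cells; compounds (final up to 57.5 uM) added 1 h before LPS (250 ng/mL) and ATP (1.25 mM) stimulation; lower signal means less secretion.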
# RORg inh – blocks mouse ROR gamma transcriptional activity. P51450. Drosophila S2 Gal4-RORgamma UAS-luciferase reporter, 20 h. Potency, µM (titrated, usually from 53.6 µM), without a hit: at the highest dose activity change, negative = inhibition, actives largely listed as inhibitors. 310,000 compounds, 5.4% hits. AID 2551; note: potency is the fitted concentration of half-maximal effect; nearly all actives have a fitted effect of over 60% in size
# Target sequence (P51450 whole entry, looked up, the tested form may be a part): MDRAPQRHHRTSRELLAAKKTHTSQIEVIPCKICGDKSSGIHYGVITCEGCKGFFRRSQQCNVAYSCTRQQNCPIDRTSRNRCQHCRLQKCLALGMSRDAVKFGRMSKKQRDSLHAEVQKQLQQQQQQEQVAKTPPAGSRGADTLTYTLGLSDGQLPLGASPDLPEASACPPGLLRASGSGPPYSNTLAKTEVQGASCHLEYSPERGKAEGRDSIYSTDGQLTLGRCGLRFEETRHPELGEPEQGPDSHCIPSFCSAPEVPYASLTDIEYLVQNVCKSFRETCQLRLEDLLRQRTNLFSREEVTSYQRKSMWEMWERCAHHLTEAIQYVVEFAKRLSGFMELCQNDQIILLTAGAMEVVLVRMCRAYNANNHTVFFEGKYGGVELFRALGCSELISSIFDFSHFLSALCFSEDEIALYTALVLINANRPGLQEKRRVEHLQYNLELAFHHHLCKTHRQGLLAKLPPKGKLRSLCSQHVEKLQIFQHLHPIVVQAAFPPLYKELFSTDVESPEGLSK
#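 In this cell-based reporter format, copper sulfate (700 uM final) drives Gal4–ROR gamma fusion expression from a metallothionein promoter in Drosophila Schneider cells; compounds preincubated 1 hr, reporter read after 20 hr at ambient temperature.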
# An asterisk follows results filed as active; ? = inconclusive; · = no result shown. Unless noted, calls come from the whole dose curve; as a rule, active = well fitted curve in the direction sought with a large enough effect; inconclusive = small, poorly fitted or top-dose-only effect, or another doubt; inactive = no such curve, though single readings can be large; an effect the other way counts as inactive or inconclusive. Unless noted, % is set by controls: 0 for no effect and ±100 for the full control effect.
SMILES,DT40 TDP1 CPT,Gal4-VP16 FLuc,LDHA block,DT40 TDP1 no CPT,IL1B secr inh,RORg inh
c1cncc(-c2nc(NC3CCN(C4CC4)CC3)c3ccccc3n2)c1,·,·,-17.7,·,·,·
CC1CN(c2nc(-c3ccc(Br)cc3)nnc2-c2ccccc2)CC(C)N1 (stereo not given),13µM*,?,-1.7,10.3µM*,-105.4*,-2.0%
COc1ccccc1NC(=O)c1cc2c(CO)cnc(C)c2oc1=Nc1ccccc1,?,-8.3%,-3.6,8.2µM*,48.2,13.2%
CCOC(=O)CC1(NC(=O)N2CCCCCC2c2ccc(C)s2)CCCCC1 (stereo not given),·,·,-0.3,·,·,·
CC(=O)Nc1ccc(NC(=O)c2cnn(-c3ccccc3)c2C2CCN(C(=O)OC(C)(C)C)CC2)cc1,-23.3%,·,-1.4,-21.8%,·,·
CC(C)c1ccc(CC(=O)N2CCC2(C)C(=O)Nc2cccc(C#N)c2)cc1 (stereo not given),?,·,-0.4,16.4µM*,-25.4,·
CCOCCOC(=O)COc1ccc2c(=O)c(-c3ccccc3Cl)coc2c1,·,·,11.7,·,·,·
COc1ccc(S(=O)(=O)N2CCCCC2)cc1NC(=O)Cc1nn(C)c(=O)c2ccccc12,·,·,-11.4,·,·,·
COc1ccc(C(OCC(O)CNC(C)c2ccccc2)c2ccc(OC)cc2)cc1 (stereo not given),?,-2.4%,-2.9,23.1µM*,-97.9*,1.4%
CCC(C(=O)Nc1cccc(S(=O)(=O)N(C)c2ccccc2)c1)c1ccccc1 (stereo not given),18.4µM*,·,-3.7,18.4µM*,-0.7,·
O=C(c1ccc2c(=O)n(-c3ccccc3)c(=S)[nH]c2c1)N1CCCCC1,6.51µM*,3.16µM*,-3.0,6.51µM*,10.8,8.91µM*
Cc1ccccc1-c1cc(C(=O)O)c2ccc(Br)cc2n1,·,·,-6.6,·,·,·
CCCC(C(=O)NC12CC3CC(CC(C3)C1)C2)c1ccccc1 (stereo not given),·,·,-2.3,·,·,·
CNc1ncc(-c2nnnn2-c2ccccc2)c(-c2ccccc2)n1,?,-4.7%,-8.0,?,0.0,-3.4%
COCC(C)NS(=O)(=O)c1ccc(C)cc1C (stereo not given),·,·,2.6,·,·,·
FC(F)(F)c1ccccc1NC(=S)NN=C1CCCCCC1,?,?,0.5,?,41.1,4.47µM*
CCN(CC)c1ccc(/C=N/NC(=S)NCc2ccccc2)c(O)c1,?,7.08µM*,3.1,?,63.4,8.91µM*
CCOC(=O)c1cnc(-n2nc(C)cc2C)nc1NC(C)c1ccccc1 (stereo not given),4.61µM*,2.24µM*,0.6,4.61µM*,-8.6,1.41µM*
COc1ccccc1-n1cnnc1SCC(=O)NC(C)c1ccc(-c2ccccc2)cc1 (stereo not given),·,·,3.4,·,·,·
CC(=O)NCCC(=O)N1CCc2c([nH]c3ccccc23)C1c1cccc(Cl)c1 (stereo not given),?,-16.4%,0.9,14.6µM*,-0.1,3.2%
Cc1ccc(S(=O)(=O)N2CCOCC2)cc1C(=O)OCC(=O)NC1CCCC(C)C1C (stereo not given),14.6µM*,·,1.2,4.61µM*,19.8,·
COC(=O)[C@]1(Cc2ccccc2)N[C@H](CN(C)S(=O)(=O)c2ccc(C(C)(C)C)cc2)[C@@H]2C(=O)N(C)C(=O)[C@@H]21,18.4µM*,·,2.0,?,-24.5,·
C[C@H](NC(=O)c1nc[nH]c1C(=O)NC1CCN(C(=O)OC(C)(C)C)CC1)C(=O)OC(C)(C)C,18.4µM*,11.2µM*,0.1,?,-5.1,?
Cc1cc(=O)n2c(C(=O)NCc3ccccc3)c(C(=O)Nc3cccc(C)c3C)sc2n1,·,·,11.8,·,·,·
CCOCCCn1c(=N)c(C(=O)NCc2ccc3c(c2)OCO3)cc2c(=O)n3cccc(C)c3nc21,?,-7.4%,-7.7,?,-59.9*,1.4%
SMILES,DT40 TDP1 CPT,Gal4-VP16 FLuc,LDHA block,DT40 TDP1 no CPT,IL1B secr inh,RORg inh
CCCCCOc1ccc(/C=C2\Cc3ccccc3C2=O)cc1,·,·,0.0,·,·,·
CCc1c(-c2ccccc2)nc2ccccc2c1C(=O)NCCc1ccccc1,?,·,-9.4,23.1µM*,·,·
CN(Cc1ccc(C#N)cc1)Cc1ccco1,·,·,2.4,·,·,·
COC1CCC2(C)C(=CCC3C4CC(O)CC4(C)CCC32)C1 (stereo not given),20.6µM*,·,1.0,20.6µM*,6.4,·
N#C/C(=C\c1ccc(-c2ccccc2)o1)c1ccccc1,·,·,3.0,·,·,·
Cc1nnc(SCC(=O)Nc2sc3c(c2C#N)CCC(C)C3)n1Cc1ccccc1 (stereo not given),·,·,0.9,·,·,·
NCCNS(=O)(=O)c1cccc2c(Cl)cccc12,26.6µM*,6.6%,·,26.6µM*,·,-4.2%
CCC1Nc2ncnc(N3CCc4ccccc4C3)c2N(Cc2ccc(Cl)cc2)C1=O (stereo not given),20.6µM*,·,0.0,?,-14.4,·
CN1CCCc2cc(/C=C/c3ccnc4ccccc34)ccc21,11.2µM*,·,·,14.1µM*,·,·
COC(=O)C1=C(C)N(c2ccc(OC)cc2)C(C)=C(C(=O)OC)C1c1ccccc1,?,5.2%,1.5,20.6µM*,0.0,-0.4%
CC(=O)Nc1ccc(CNc2nc3cc(-c4cccc(C(F)(F)F)c4)sc3c(=O)n2C)cc1,23.1µM*,·,-10.7,20.6µM*,19.6,·
CCOC(=O)c1cc2c(C)n(-c3ccc(N(C)C)cc3)c(C)c2cc(C(=O)OCC)c1=O,?,2.4%,6.2,?,5.1,17.1%
O=C(N/N=C/c1ccnc2ccccc12)c1ccccc1O,3.26µM*,-12.0%,-7.4,11.6µM*,-19.6,-41.1%
CN(/N=C/c1ccccc1Cl)c1ncc(Cl)cc1C(F)(F)F,1.7%,5.3%,0.1,-3.2%,32.2,5.9%
CCOC(=O)c1ccc(NC(=O)c2nc[nH]c2C(=O)N2CCc3ccccc3C2)cc1,11.6µM*,?,0.2,13µM*,-11.3,3.55µM*
O=C1CCc2cc(NS(=O)(=O)c3ccc(Br)cc3)cc3c2N1CC3,2.3%,·,-1.2,-7.5%,2.5,·
CCC(C)(C(=O)NC1CCCC1)N(Cc1cccs1)C(=O)CNC(=O)c1ccccc1 (stereo not given),·,·,-1.0,·,·,·
CCc1ccc(OCC(O)Cn2cnc3c2c(=O)n(C)c(=O)n3C)cc1 (stereo not given),·,·,2.1,·,·,·
O=C(N/N=C/c1ccc(OC(=O)c2ccccc2)c([N+](=O)[O-])c1)c1ccc(O)cc1,?,?,-4.2,-28.1%,48.1,8.91µM*
CCOC(=O)c1c(-c2ccc(C)cc2)csc1NC(=O)C1CCCO1 (stereo not given),?,-11.6%,1.1,25.9µM*,6.8,16.9%
COC(=O)c1c(NC(NC(=O)C(C)C)C(Cl)(Cl)Cl)sc2c1CCC2 (stereo not given),16.4µM*,-2.4%,-0.3,13µM*,20.4,?
